In PubChem BioAssay AID2242 (National Center for Advancing Translational Sciences (NCATS), 2010):
In all, about 200,000 compounds went through this assay and about 720 (0.36%) were called active. Another 8% or so got no clear call; they are omitted. The call rests on the fitted dose curve; in most records, active means well fitted activation curve with a large enough effect; inconclusive means small, poorly fitted or top-dose-only effect, or effect the other way, or another doubt; inactive means flat fitted curve, though single readings scatter. The list shows a part of the results.

Biological target: Lysosomal alpha-glucosidase (Homo sapiens) (UniProt P10253)
Assay: qHTS Assay for Activators of Human alpha-Glucosidase as a Potential Chaperone Treatment of Pompe Disease; further: nearly all actives have a fitted effect of over 80% in size
Details: purified enzyme, 4-MU-alpha-glucoside fluorescence, 20 min; series mostly up to 76.9 µM
Outline: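 Compounds titrated up to 77 uM against 4 nM enzyme and 400 uM methylumbelliferyl substrate at room temperature, 20 min, pH 5.0. Basic stop, then 4-methylumbelliferone fluorescence (365/440 nm) normalized to no-enzyme and enzyme controls; Hill-equation AC50.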
Potency means the concentration at half of the fitted maximal effect.

Potency, active:
CN(C)CCNC(=O)c1cc2c(s1)-c1ccccc1OC2 6.31 µM, O=C(NCc1cccs1)c1cc2c(s1)-c1ccccc1OC2 39.8 µM, COC(=O)c1ccc(-c2ncc(-c3cccc4ccccc34)o2)cc1 28.2 µM, Cc1cc(-c2ccc(C(=O)O)s2)cnc1N 28.2 µM, O=C(COC(=O)c1ccccc1Nc1ccccc1)NCc1ccccc1Cl 28.2 µM, CCCCNS(=O)(=O)c1ccc2nc(-c3cccs3)cc(C(=O)NCC(OC)OC)c2c1 25.1 µM, COc1cc2cc(C(N)=O)c(N)nc2cc1OC 35.5 µM, COc1ccccc1N1CCN(C(=O)c2c(-c3ccccc3)noc2C)CC1 35.5 µM, CCNC(=O)/C(C#N)=C/c1c(N2CCOCC2)nc2ccccn2c1=O 28.2 µM, O=c1cc(CN2CCN(S(=O)(=O)/C=C/c3ccccc3)CC2)c2ccc(O)cc2o1 35.5 µM, O=c1cc(CN2CCN(S(=O)(=O)c3ccc4c(c3)OCCO4)CC2)c2ccc(O)cc2o1 28.2 µM, O=c1[nH]c(=O)c2nc(-c3ccc(Cl)cc3)cnc2[nH]1 28.2 µM, c1ccc(CN2c3ccccc3-c3nc4ccccc4n3C2c2ccccn2)cc1 (centres undefined) 28.2 µM, CCN1c2ccccc2-c2nc3ccccc3n2C1c1ccccn1 (centres undefined) 31.6 µM, CCOCC(=O)Nc1ccc(-c2cn3cccnc3n2)cc1 35.5 µM, CCOCC(=O)Nc1cc(-c2cn3cccnc3n2)ccc1C 35.5 µM, COCC(=O)Nc1ccc(-c2cn3cccnc3n2)cc1 35.5 µM, CC(=O)Nc1ccc(-c2cn3cccnc3n2)cc1 28.2 µM, CCCCCC(=O)Nc1ccc(-c2cn3cccnc3n2)cc1 35.5 µM, Cc1onc(-c2ccccc2Cl)c1C(=O)Nc1cccc(-c2nc3ncccn3c2C)c1 35.5 µM, Cc1onc(-c2ccccc2Cl)c1C(=O)Nc1ccc(-c2cn3cccnc3n2)cc1 35.5 µM, CC(C)(O[C@@H]1O[C@H](CO)[C@@H](O)[C@H](O)[C@H]1O)[C@H]1Cc2cc3ccc(=O)oc3cc2O1 35.5 µM, O=C(Oc1cc2oc(=O)c3c(c2cc1Cl)CCCC3)c1ccco1 10 µM, O=C(Oc1ccc2c3c(c(=O)oc2c1)CCCC3)c1ccco1 35.5 µM, O=C(Oc1ccc2c3c(c(=O)oc2c1)CCC3)c1ccco1 35.5 µM, CC(C)c1cc(NCC2CCCO2)n2c(nc3ccccc32)c1C#N (centres undefined) 35.5 µM, CCCc1cc(NCC2CCCO2)n2c(nc3ccccc32)c1C#N (centres undefined) 35.5 µM, CCN1CCN(CCCNC(=O)c2cc3cc4ccc(OC)cc4nc3o2)CC1 35.5 µM, COc1ccc2cc3cc(C(=O)NCCCN4CCOCC4)oc3nc2c1 35.5 µM, CCCSc1nc2sc3c(c2c(=O)[nH]1)CCN(Cc1ccccc1)C3 31.6 µM, COC(=O)c1sc2cnccc2c1N 35.5 µM, COC(=O)c1sc2ccccc2c1N 39.8 µM, COC(=O)c1ccncc1N 35.5 µM, Cc1ccc(-n2c(N)c(S(=O)(=O)c3ccccc3)c3nc4ccccc4nc32)cc1 25.1 µM, Cc1cccc(S(=O)(=O)c2c(N)n(-c3ccccc3)c3nc4ccccc4nc23)c1 35.5 µM, Cc1ccc(S(=O)(=O)c2c(N)n(CC3CCOC3)c3nc4ccccc4nc23)cc1 (centres undefined) 35.5 µM, Cc1ccc(S(=O)(=O)c2c(N)n(CCCO)c3nc4ccccc4nc23)cc1 35.5 µM, Nc1c(S(=O)(=O)c2ccccc2)c2nc3ccccc3nc2n1C1CC1 28.2 µM, Cc1ccc(S(=O)(=O)c2c(N)n(C)c3nc4ccccc4nc23)cc1 25.1 µM, Nc1c(S(=O)(=O)c2ccccc2)c2nc3ccccc3nc2n1CCN1CCOCC1 39.8 µM, Nc1c(S(=O)(=O)c2ccccc2)c2nc3ccccc3nc2n1Cc1ccco1 28.2 µM, Cc1cccn2c(=O)c3cc(C#N)c(=NC(=O)c4ccncc4)n(CCCOC(C)C)c3nc12 35.5 µM, COCCCn1c(=NC(=O)c2ccccc2)c(C#N)cc2c(=O)n3cccc(C)c3nc21 39.8 µM, COCCCn1c(=NC(=O)c2ccncc2)c(C#N)cc2c(=O)n3cccc(C)c3nc21 35.5 µM, CCC12OC(=N)C(C#N)(C1C)C(C#N)(C#N)C(c1ccccc1)O2 (centres undefined) 39.8 µM, CCC1OC2(C)OC(=N)C1(C#N)C(C#N)(C#N)C2c1ccccc1 (centres undefined) 35.5 µM, CC(=O)Nc1ccc(S(=O)(=O)C(C#N)c2nc3ccccc3nc2NCCO)cc1 (centres undefined) 35.5 µM, CC(=O)Nc1ccc(S(=O)(=O)C(C#N)c2nc3ccccc3nc2NCCCO)cc1 (centres undefined) 31.6 µM, Cc1ccc(S(=O)(=O)NC(C(=O)Oc2ccc3c(C)c(Cl)c(=O)oc3c2)c2ccccc2)cc1 (centres undefined) 28.2 µM, Cc1ccc(S(=O)(=O)NC(C(=O)Oc2ccc3ccc(=O)oc3c2)c2ccccc2)cc1 (centres undefined) 35.5 µM, Cc1ccc(S(=O)(=O)NC(C(=O)Oc2cc3oc(=O)cc(C)c3cc2Cl)C(C)C)cc1 (centres undefined) 31.6 µM, O=C(Oc1ccc2ccc(=O)oc2c1)C1CCCCC1 35.5 µM, CC(C)(C)OC(=O)NCCC(=O)Oc1ccc2ccc(=O)oc2c1 35.5 µM, CC(NC(=O)OC(C)(C)C)C(=O)Oc1ccc2ccc(=O)oc2c1 (centres undefined) 31.6 µM, CCOC(=O)CCc1c(C)c2ccc(O)cc2oc1=O 35.5 µM, Cc1c(CCC(=O)O)c(=O)oc2cc(O)ccc12 35.5 µM, Cc1cccc(C(=O)N=c2c(C#N)cc3c(=O)n4cccc(C)c4nc3n2Cc2ccco2)c1 35.5 µM, Cc1ccccc1C(=O)N=c1c(C#N)cc2c(=O)n3cccc(C)c3nc2n1Cc1ccco1 35.5 µM, Fc1ccc(N2N=C(c3cccs3)CC2c2ccco2)c(F)c1 (centres undefined) 31.6 µM, Clc1ccc(N2N=C(c3cccs3)CC2c2ccco2)cc1 (centres undefined) 35.5 µM, O=c1oc2ccccc2c2c1SC(C(F)(F)F)C2 (centres undefined) 31.6 µM, NS(=O)(=O)c1ccc(N2N=C(c3ccc(Br)cc3)CC2c2ccc(F)cc2)cc1 (centres undefined) 31.6 µM, COc1ccc(C2CC(c3ccccc3)=NN2c2ccc(Cl)c(C(=O)O)c2)cc1 (centres undefined) 28.2 µM, O=S(=O)(O)c1ccc(N2N=C(c3ccccc3)CC2c2ccccc2)cc1 (centres undefined) 35.5 µM, NS(=O)(=O)c1ccc(N2N=C(c3ccccc3)CC2c2ccccc2)cc1 (centres undefined) 31.6 µM, COc1ccc(C2CC(c3ccccc3)=NN2c2ccc(S(N)(=O)=O)cc2)cc1OC (centres undefined) 31.6 µM, NS(=O)(=O)c1ccc(N2N=C(c3ccccc3)CC2c2ccc(F)cc2)cc1 (centres undefined) 31.6 µM, CCc1ccc(C2=NN(c3ccc(S(N)(=O)=O)cc3)C(c3ccc(F)cc3)C2)cc1 (centres undefined) 31.6 µM, NS(=O)(=O)c1ccc(N2N=C(c3ccccc3)CC2c2cccc(F)c2)cc1 (centres undefined) 35.5 µM
